Tested on: HepG2
Experiment: GSK_TCMDC: Percent inhibition of human HepG2 cell line. Test compounds present at 10uM.
Format: functional

Row | Structure (SMILES) | Inhibition [%]
1 | COc1ccc(OC)c(-c2cccc(-c3cccc(NC(=O)c4ccc([N+](=O)[O-])o4)c3)n2)c1 | 75
2 | Fc1ccc2[nH]c(-c3cccc(-c4ccc(CN5CCCCC5)cc4)c3)nc2c1.O=C(O)C(F)(F)F | 46
3 | CC1(C)N=C(N)N=C(NOCCCCCCONC2=NC(N)=NC(C)(C)N2)N1 | 34
4 | O=C(c1ccc(O)c(-c2cc(Cl)cc(Cl)c2)c1)N1CCCC1 | 3
5 | CCC(CSC1CCCCC1)N(C)CCN(C)C(CC)CSC1CCCCC1.Cl (stereo not given) | 84
6 | CN(C)c1ccc(CN2CCC(CNC(=O)c3cc(-c4ccccc4F)cs3)C2)cc1.O=C(O)C(F)(F)F (stereo not given) | 35
7 | O=C(/C=C/c1ccc(Cl)c(Cl)c1)NCCCCCN1CCC(NC(=O)c2ccc(F)c(F)c2)CC1 | 36
8 | Cc1cccc2nc(-c3ccc(-c4ccc(NC(=O)Nc5ccc(Cl)c(Cl)c5)cc4)cc3)[nH]c12 | 37
9 | COc1ccc(CNC2Cc3ccccc3C2)cc1-c1ccc(S(=O)(=O)NCc2ccccc2)s1.O=C(O)C(F)(F)F | 22
10 | O=C(Nc1cccc(-c2ccc(-c3nc4cc(C(F)(F)F)ccc4[nH]3)cc2)c1)c1c[nH]cn1 | 16
11 | CS(=O)(=O)c1ccc(OCCCN(Cc2ccccc2C(F)(F)F)c2ccc(C#N)c(C(F)(F)F)c2)cc1 | 4
12 | O=C(O)C(F)(F)F.O=S(=O)(NCCN1CCCC1)c1ccc(-c2cccc(CNCc3ccccc3)c2)s1 | 44
13 | CN(CCO)Cc1cccc(-c2ccc(NC(=O)c3cccc(C#N)c3)cc2)c1.O=C(O)C(F)(F)F | 23
14 | Cc1ccccc1N1CCN(c2ccc(C(=O)NC3CC3)cn2)CC1.O=C(O)C(F)(F)F | 14
15 | COC(=O)c1ccccc1N1CCN(CCCCNC(=O)c2ccc(NC(=O)c3cc(Cl)cc(Cl)c3)cc2)CC1 | 20
16 | CN1CCN(c2nsc3ccc(-c4ccc(NC(=O)Nc5ccccc5)cc4)cc23)CC1.O=C(O)C(F)(F)F | 38
17 | NCC(NC(=O)c1ccc(-c2c[nH]c3ncccc23)s1)c1ccccc1.O=CO (stereo not given) | 52
18 | Cc1ccc2c(-c3ccc([N+](=O)[O-])o3)cc(C)nc2c1 | 20
19 | CCOc1ccc(Br)cc1/C=C/C(=O)Nc1ccc(C2CCN(C)CC2)cc1 | 30
20 | Cl.Nc1nc(N)c2c(Cl)c(N(Cc3ccccc3)Cc3ccccc3)ccc2n1 | 66

Row | Structure (SMILES) | Inhibition [%]
21 | Cc1cc(NC(=O)Nc2ccc(C#N)cc2)c2ccccc2n1 | 88
22 | CCOC(=O)c1ccc(NC(=O)Nc2ccc(-c3cccc(-c4nc5cccc(C)c5[nH]4)c3)cc2)cc1 | 91
23 | O=C(CCC1CCCC1)N(Cc1ccc(-c2ccc(CNCCc3ccccc3)cc2)cc1)C1CCCNC1.O=C(O)C(F)(F)F (stereo not given) | 99
24 | COc1ccc2c(NN=Cc3cccc(F)c3)ccnc2c1 | 49
25 | Cc1nc2c(Nc3nc(-c4ccncc4)cs3)ncnc2n1-c1ccccc1Cl | 14
26 | O=C(Nc1cccc(OCc2ccccc2)c1)c1ccc(CN2CCC(Cc3ccccc3)CC2)cc1 | 41
27 | Cl.O=S(=O)(Nc1cc2c(cc1OCCCN1CCCCC1)CCNCC2)c1ccc(-c2ccc(Cl)cc2)cc1 | 77
28 | CCNc1cc(C(=O)N[C@@H](Cc2ccccc2)[C@H](O)CNC(C)(C)CC(C)(C)C)c(F)c(N2CCCCS2(=O)=O)c1 | 8
29 | Cl.NC(=O)Nc1ccc2cn[nH]c2c1 | 4
30 | C=CCn1c(=N)c(C(=O)NCc2ccc(F)cc2)cc2c(=O)n3cccc(C)c3nc21 | 16
31 | COc1cccc(CNC(=O)c2ccnc(-c3ccc(CNCCOc4ccccc4)cc3)c2)c1.O=C(O)C(F)(F)F | 23
32 | Br.CCOCc1cn(CC(=O)c2ccc(-c3ccccc3)cc2)c(C)nc1=N | 13
33 | O=C(/C=C/c1ccc(Cl)c(Cl)c1)NCCCCCN1CCCN(C(=S)Nc2ccc(Cl)c(Cl)c2)CC1 | 16
34 | COc1ccc(CNCc2ccccc2)cc1-c1ccc(S(=O)(=O)NCCN2CCCC2)cc1.O=C(O)C(F)(F)F | 38
35 | CN1CCC(NCc2cccc(-c3nn(C)c4nc(NC5CCCC5)ncc34)c2)CC1 | 1
36 | CN1CCc2ccc(NC(=O)Nc3cccc([N+](=O)[O-])c3)cc2C1 | 0
37 | FC(F)(F)c1ccc2[nH]ccc(=NN=Cc3cccc(Cl)c3)c2c1 | 0
38 | Br.CCCCCCCN(CCCCCCC)CCNc1cc(C)nc2ccccc12 | 39
39 | COc1ccc(NC(=O)CCNc2cc(C)nc(NCCc3ccccc3)n2)cc1.O=C(O)C(F)(F)F | 3
40 | N=C(N)Nc1nc(-c2cccc(NC(=O)NCCc3c[nH]c4ccc(OCc5ccccc5)cc34)c2)cs1 | 0

From ChEMBL document CHEMBL1157539, “Thousands of chemical starting points for antimalarial lead identification” (Nature, 2010)
